Calls of active or inactive are those of the source. The rule behind the calls is not given here.
Tested on: Neuro-2A
Experiment: selectivity across cysteine-reactive proteome – gel-based competitive ABPP, fluorescence, MBM, Neuro-2A, selectivity assay for PME-1 inhibitor project, late-stage follow-up (AID 602468)
Details: MBM or Neuro-2A, in situ; series mostly up to 0.25 µM

CC[C@@]1(c2ccc(C)cc2)C(=O)N(C(=O)OC(C)C)N1C(=O)OC(C)C
outcome: inactive
